Experimental data from PubChem BioAssay (NCI).
This is part of a sample that, as a whole, favours compounds with a hit. Of some 79,000 tested, about 15% had one in any assay. The source made the active and inactive calls. Cut-off read from the data, not from the text of the source: active = growth inhibition above about 70%; inactive = the rest.

Assay: NCI Yeast Anticancer Drug Screen. Data for the mlh1 rad18 strain (AID 175)
Conditions: S. cerevisiae mlh1 rad18 strain growth inhibition; at 50.0 µM (retest, dose inferred, filed as 5.0); stronger effect = higher value
How it was run: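 Compound-treated yeast growth, normalised to vehicle controls. Strain bears defined DNA repair mutations.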

Structure (SMILES) | growth inhibition
CC(=O)OC1CC2C(C)(C)C(=O)C=C[C@]2(C)C2CCC3(C)C(=CCC3[C@H](CO)C[C@H](O)C(=O)C(C)(C)O)[C@]12C (stereo partly drawn) | 39% (inactive)
CCCCCCOC(=O)NCCOC(=O)Nc1ccccc1 | 53% (inactive)
CCc1c(Cl)c(C)cc(O)c1Cl | 85% (active)
Cc1nc(Nc2ccccc2[N+](=O)[O-])sc1C(=O)CC(=O)C(=O)Nc1c(C(C)C)cccc1C(C)C | 14% (inactive)
O=[N+]([O-])c1cccc2nc3ccccc3c(NCCCn3ccnc3[N+](=O)[O-])c12 | 98% (active)
CCCCCCC(O)CNCc1ccnc2ccc(OC)cc12 (stereo not drawn) | 61% (inactive)
Cc1c2cccc(Sc3ccccc3)c2c2c3c(cccc13)[S+](c1ccccc1)C2 (stereo not drawn) | 97% (active)
C=C1CCC(O)C/C1=C/C=C1\CCCC2(C)C1CCC2C(C)CCCC(C)C (stereo not drawn) | 93% (active)
NC1=NNC2(C(N)=N1)c1ccccc1-c1ccccc12 | 81% (active)
COC(=O)NC1C(C)OC(OC2C/C=C(/C)C3C=CC4C(OC5CC(OC6CC(O)C(OC7CC(O)C(OC)C(C)O7)C(C)O6)C(O)C(C)O5)C(C)CC(C)C4C3(C)/C(O)=C3\C(=O)OC4(CC(C)C(CO)=CC4/C=C\2C)C3=O)CC1(C)[N+](=O)[O-] (stereo not drawn) | 65% (inactive)
O=C1CSC(c2cccc(Cl)c2)N1c1ccc(-c2ccc(-n3c(-c4ccccc4)nc4ccccc4c3=O)cc2)cc1 (stereo not drawn) | 85% (active)
COc1ccc(N=CN(C)C)c(C)c1 | 72% (active)
Cc1cc(S(=O)(=O)Nc2nnc3cnc4ccccc4n23)c(S)cc1Cl | 82% (active)
